This is part of a sample that, as a whole, favours compounds with a hit. Of some 79,000 tested, about 15% had one in any assay. Active and inactive are the calls of the source. No stated cut-off is given here; in the data, active means growth inhibition above about 70%; inactive means the rest.
Columns and labels:
[1] = NCI Yeast Anticancer Drug Screen. Data for the wt1 strain (AID 149);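 further: 0% = growth of vehicle-treated wt1 cultures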; settings: S. cerevisiae wt1 strain (SPY 50644) growth inhibition, stronger effect = higher value
How it was run: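 wt1 yeast, compound-treated; % growth inhibition vs vehicle control.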

[2] = NCI Yeast Anticancer Drug Screen. Data for the rad50EPP+ strain (AID 151);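 further: 0% = growth of vehicle-treated control cultures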; settings: S. cerevisiae rad50 mutant strain, stronger effect = higher value
How it was run: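 rad50EPP+ yeast treated with test compounds. Readout: growth vs vehicle control.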

[3] = NCI Yeast Anticancer Drug Screen. Data for the mgt1 strain (AID 153); settings: S. cerevisiae mgt1 mutant growth inhibition, stronger effect = higher value
How it was run: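 Growth inhibition relative to vehicle controls was scored for the mgt1 yeast strain after compound exposure.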

[4] = NCI Yeast Anticancer Drug Screen. Data for the rad50 strain (AID 155);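 further: 0% = growth of vehicle-only cultures of the same strain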; settings: S. cerevisiae rad50 strain growth inhibition, stronger effect = higher value
How it was run: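 Genetically altered yeast (DNA repair pathway); compound treatment; growth inhibition vs vehicle ctrl.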

[5] = NCI Yeast Anticancer Drug Screen. Data for the mec2-1 strain (AID 157); settings: S. cerevisiae mec2-1 strain, stronger effect = higher value
How it was run: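 Growth inhibition is read against vehicle-treated controls after compound exposure of the mec2-1 yeast strain, which is defective in DNA damage repair or cell cycle control.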

[6] = NCI Yeast Anticancer Drug Screen. Data for the rad14 strain (AID 159);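 further: 0% = growth of vehicle-treated control cultures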; settings: S. cerevisiae rad14 strain growth inhibition, stronger effect = higher value
How it was run: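 Test compounds were applied to a repair-deficient yeast strain. Its growth was then compared with that of cultures given vehicle alone, and inhibition was expressed relative to those controls.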

[7] = NCI Yeast Anticancer Drug Screen. Data for the sgs1 mgt1 strain (AID 161);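 further: 0% = growth of cultures given vehicle only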; settings: S. cerevisiae sgs1 mgt1 strain, stronger effect = higher value
How it was run: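 Yeast cells carrying a defined DNA-repair defect were exposed to test compounds. Growth inhibition was measured relative to vehicle-treated controls.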

[8] = NCI Yeast Anticancer Drug Screen. Data for the CLN2oe strain (AID 163);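 further: 0% = growth of vehicle-only control cultures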; settings: S. cerevisiae CLN2oe strain, stronger effect = higher value
How it was run: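 Compound-treated yeast; growth vs vehicle ctrl = % inhibition. Genetically altered strain (cell-cycle control).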

[9] = NCI Yeast Anticancer Drug Screen. Data for the cln2 rad14 strain (AID 165);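 further: 0% = growth equal to vehicle treated cultures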; settings: S. cerevisiae cln2 rad14 strain, stronger effect = higher value
How it was run: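 Growth inhibition, relative to vehicle-treated controls, is the read-out. The test organism is a yeast strain with defined genetic alterations, cln2 rad14.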

[10] = NCI Yeast Anticancer Drug Screen. Data for the bub3 strain (AID 167); settings: S. cerevisiae bub3 mutant strain, stronger effect = higher value
How it was run: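 Yeast carrying a defined mutation is treated with each compound, and growth is compared with that of vehicle-exposed cells to give inhibition.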

[11] = NCI Yeast Anticancer Drug Screen. Data for the wt2 strain (AID 169);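 further: 0% = growth of vehicle-treated yeast cultures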; settings: S. cerevisiae wt2 strain growth inhibition, stronger effect = higher value
How it was run: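 Compound exposure of yeast; growth compared with vehicle controls; inhibition reported.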

[12] = NCI Yeast Anticancer Drug Screen. Data for the sgs1 strain (AID 173);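 further: 0% = growth of vehicle-only control cultures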; settings: S. cerevisiae sgs1 mutant, stronger effect = higher value
How it was run: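 Compounds applied to genetically altered yeast; growth compared with vehicle-treated cultures to give % inhibition.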

[13] = NCI Yeast Anticancer Drug Screen. Data for the mlh1 rad18 strain (AID 175); settings: S. cerevisiae mlh1 rad18 strain growth inhibition, stronger effect = higher value
How it was run: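 Cells of a genetically altered yeast strain, deficient in DNA damage repair, were treated with compound. Their growth was then compared with that of vehicle-treated cultures to give inhibition.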

[14] = NCI Yeast Anticancer Drug Screen. Data for the rad18 strain (AID 177); settings: S. cerevisiae rad18 mutant growth inhibition, stronger effect = higher value
How it was run: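 Compounds are applied to a repair-deficient yeast strain, and growth is compared with that of vehicle-treated cultures to give percent inhibition.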

[15] = at 5.0 µM (retest, dose inferred, filed as 0.5)
[16] = at 50.0 µM (retest, dose inferred, filed as 5.0)

Measured: growth inhibition

CC(C)(C)[Si](C)(C)OCC1OC(n2cnc3c(N)ncnc32)C2OC(=S)OC12 (stereo not drawn)
active: [4]; at 100.0 µM 98% | [6]; at 100.0 µM 96% | [9]; [16] 98% | [12]; at 100.0 µM 80% | [14]; at 100.0 µM 86%
inactive: [1]; at 1.2 µM 1% | [1]; at 3.7 µM -1% | [1]; at 11.0 µM 0% | [1]; at 33.0 µM 2% | [1]; at 100.0 µM 17% | [2]; at 1.2 µM -5% | [2]; at 3.7 µM -6% | [2]; at 11.0 µM -3% | [2]; at 33.0 µM 3% | [2]; at 100.0 µM 8% | [3]; at 1.2 µM -1% | [3]; at 3.7 µM 0% | [3]; at 11.0 µM 0% | [3]; at 33.0 µM -29% | [3]; at 100.0 µM 14% | [4]; at 1.2 µM -1% | [4]; at 3.7 µM 5% | [4]; [15] 5% | [4]; at 11.0 µM -19% | [4]; at 33.0 µM 17% | [4]; [16] 45% | [4]; at 50.0 µM 4.45% | [5]; at 1.2 µM 0% | [5]; at 3.7 µM 2% | [5]; [15] 5% | [5]; at 11.0 µM 2% | [5]; at 33.0 µM 7% | [5]; [16] 56% | [5]; at 50.0 µM 40% | [5]; at 100.0 µM 28% | [6]; at 1.2 µM 0% | [6]; at 3.7 µM 2% | [6]; at 11.0 µM 3% | [6]; at 33.0 µM 11% | [7]; [15] 5% | [7]; [16] 29% | [7]; at 50.0 µM 11.6% | [8]; at 1.2 µM -2% | [8]; at 3.7 µM -3% | [8]; at 11.0 µM -1% | [8]; at 33.0 µM -2% | [8]; at 100.0 µM 9% | [9]; [15] 3% | [9]; at 50.0 µM -15.6% | [10]; at 1.2 µM 0% | [10]; at 3.7 µM 2% | [10]; [15] -42% | [10]; at 11.0 µM 3% | [10]; at 33.0 µM 3% | [10]; [16] 3% | [10]; at 50.0 µM 48.4% | [10]; at 100.0 µM 10% | [11]; at 1.2 µM -1% | [11]; at 3.7 µM 9% | [11]; at 11.0 µM 1% | [11]; at 33.0 µM 2% | [11]; at 100.0 µM 36% | [12]; at 1.2 µM -1% | [12]; at 3.7 µM 2% | [12]; at 11.0 µM 4% | [12]; at 33.0 µM 14% | [13]; [15] 7% | [13]; [16] 22% | [13]; at 50.0 µM 48.1% | [14]; at 1.2 µM -1% | [14]; at 3.7 µM 1% | [14]; at 11.0 µM 6% | [14]; at 33.0 µM 22%
